In PubChem BioAssay (NCI):
This is part of a sample that, as a whole, favours compounds with a hit. Of some 79,000 tested, about 15% had one in any assay. Active and inactive are the calls of the source. Rule as the data show it: active = growth inhibition above about 70%; inactive = the rest.

Legend:
[1] = NCI Yeast Anticancer Drug Screen. Data for the wt2 strain (AID 169);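 also: 0% = growth of vehicle-treated yeast cultures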; conditions: S. cerevisiae wt2 strain growth inhibition, hits give high values
Summary of the method: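 Compound exposure of yeast; growth compared with vehicle controls; inhibition reported.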

[2] = NCI Yeast Anticancer Drug Screen. Data for the mlh1 strain (AID 171);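 also: 0% = growth of vehicle-treated control cultures of the same strain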; conditions: S. cerevisiae mlh1 strain growth inhibition, hits give high values
Summary of the method: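 Compounds are applied to a genetically altered yeast strain, and its growth is compared with that of vehicle-treated cultures to give percent inhibition.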

[3] = NCI Yeast Anticancer Drug Screen. Data for the sgs1 strain (AID 173);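 also: 0% = growth of vehicle-only control cultures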; conditions: S. cerevisiae sgs1 mutant, hits give high values
Summary of the method: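 Compounds applied to genetically altered yeast; growth compared with vehicle-treated cultures to give % inhibition.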

[4] = NCI Yeast Anticancer Drug Screen. Data for the mlh1 rad18 strain (AID 175); conditions: S. cerevisiae mlh1 rad18 strain growth inhibition, hits give high values
Summary of the method: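 Cells of a genetically altered yeast strain, deficient in DNA damage repair, were treated with compound. Their growth was then compared with that of vehicle-treated cultures to give inhibition.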

[5] = NCI Yeast Anticancer Drug Screen. Data for the rad18 strain (AID 177); conditions: S. cerevisiae rad18 mutant growth inhibition, hits give high values
Summary of the method: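 Compounds are applied to a repair-deficient yeast strain, and growth is compared with that of vehicle-treated cultures to give percent inhibition.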

[6] = NCI Yeast Anticancer Drug Screen. Data for the rad52 strain (AID 147);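 also: 0% = growth of vehicle-treated control cultures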; conditions: S. cerevisiae rad52 mutant growth inhibition, hits give high values
Summary of the method: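 DNA repair-defective yeast; compound exposure; growth scored against vehicle controls.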

[7] = NCI Yeast Anticancer Drug Screen. Data for the wt1 strain (AID 149);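 also: 0% = growth of vehicle-treated wt1 cultures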; conditions: S. cerevisiae wt1 strain (SPY 50644) growth inhibition, hits give high values
Summary of the method: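 The wt1 strain was treated with compounds, and growth was compared with vehicle-treated cultures to give inhibition.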

[8] = NCI Yeast Anticancer Drug Screen. Data for the rad50EPP+ strain (AID 151);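 also: 0% = growth of vehicle-treated control cultures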; conditions: S. cerevisiae rad50 mutant strain, hits give high values
Summary of the method: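 rad50EPP+ yeast treated with test compounds. Readout: growth vs vehicle control.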

[9] = NCI Yeast Anticancer Drug Screen. Data for the mgt1 strain (AID 153); conditions: S. cerevisiae mgt1 mutant growth inhibition, hits give high values
Summary of the method: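 Growth inhibition relative to vehicle controls was scored for the mgt1 yeast strain after compound exposure.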

[10] = NCI Yeast Anticancer Drug Screen. Data for the rad50 strain (AID 155);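 also: 0% = growth of vehicle-only cultures of the same strain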; conditions: S. cerevisiae rad50 strain growth inhibition, hits give high values
Summary of the method: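 Cells are treated with compound, grown, and their growth is then scored against vehicle-only cultures of the same repair-deficient yeast strain.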

[11] = NCI Yeast Anticancer Drug Screen. Data for the mec2-1 strain (AID 157); conditions: S. cerevisiae mec2-1 strain, hits give high values
Summary of the method: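 Growth inhibition is read against vehicle-treated controls after compound exposure of the mec2-1 yeast strain, which is defective in DNA damage repair or cell cycle control.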

[12] = NCI Yeast Anticancer Drug Screen. Data for the rad14 strain (AID 159);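 also: 0% = growth of vehicle-treated control cultures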; conditions: S. cerevisiae rad14 strain growth inhibition, hits give high values
Summary of the method: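 Readout: yeast growth inhibition, referenced to vehicle-only cultures. Strain bears a defined alteration in DNA damage repair.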

[13] = NCI Yeast Anticancer Drug Screen. Data for the sgs1 mgt1 strain (AID 161);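 also: 0% = growth of cultures given vehicle only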; conditions: S. cerevisiae sgs1 mgt1 strain, hits give high values
Summary of the method: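 Percent growth inhibition was derived by comparing compound-exposed mutant yeast with vehicle-exposed cultures. The strain carries alterations in DNA damage repair.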

[14] = NCI Yeast Anticancer Drug Screen. Data for the CLN2oe strain (AID 163);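 also: 0% = growth of vehicle-only control cultures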; conditions: S. cerevisiae CLN2oe strain, hits give high values
Summary of the method: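 Compound-treated yeast; growth vs vehicle ctrl = % inhibition. Genetically altered strain (cell-cycle control).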

[15] = NCI Yeast Anticancer Drug Screen. Data for the cln2 rad14 strain (AID 165);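 also: 0% = growth equal to vehicle treated cultures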; conditions: S. cerevisiae cln2 rad14 strain, hits give high values
Summary of the method: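 Growth inhibition, relative to vehicle-treated controls, is the read-out. The test organism is a yeast strain with defined genetic alterations, cln2 rad14.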

[16] = NCI Yeast Anticancer Drug Screen. Data for the bub3 strain (AID 167); conditions: S. cerevisiae bub3 mutant strain, hits give high values
Summary of the method: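 Part of a panel of yeast mutants defective in DNA damage repair or cell cycle regulation. Each strain is grown with compound, and inhibition is calculated relative to solvent-treated cultures.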

[17] = at 5.0 µM (retest, dose inferred, filed as 0.5)
[18] = at 50.0 µM (retest, dose inferred, filed as 5.0)

Measured: growth inhibition

Oc1ccc(N=Nc2ccc(Cl)cc2)cc1
inactive: [1]; at 1.2 µM -1% | [1]; at 3.7 µM 5% | [2]; at 1.2 µM 4% | [2]; at 3.7 µM 2% | [3]; at 1.2 µM 0% | [3]; at 3.7 µM 7% | [4]; [17] 6% | [5]; at 1.2 µM 0% | [5]; at 3.7 µM 3%
active: [1]; at 11.0 µM 93% | [1]; at 33.0 µM 99% | [1]; at 100.0 µM 99% | [2]; at 11.0 µM 77% | [2]; at 33.0 µM 99% | [2]; at 100.0 µM 99% | [3]; at 11.0 µM 87% | [3]; at 33.0 µM 99% | [3]; at 100.0 µM 98% | [4]; [18] 99% | [4]; at 50.0 µM 99.4% | [5]; at 11.0 µM 77% | [5]; at 33.0 µM 99% | [5]; at 100.0 µM 97%

CCCCCCC=C(C(=O)OCC)C(=O)OCC
active: [4]; [18] 85% | [4]; at 50.0 µM 76.3%
inactive: [6]; at 1.2 µM -2% | [6]; at 3.7 µM 0% | [6]; at 11.0 µM -1% | [6]; at 33.0 µM 2% | [6]; at 100.0 µM 23% | [7]; at 1.2 µM -2% | [7]; at 3.7 µM -3% | [7]; at 11.0 µM -6% | [7]; at 33.0 µM -7% | [7]; at 100.0 µM 4% | [8]; at 1.2 µM -1% | [8]; at 3.7 µM 4% | [8]; at 11.0 µM 7% | [8]; at 33.0 µM 14% | [8]; at 100.0 µM 24% | [9]; at 1.2 µM -1% | [9]; at 3.7 µM -3% | [9]; at 11.0 µM 0% | [9]; at 33.0 µM -5% | [9]; at 100.0 µM 13% | [10]; at 1.2 µM -2% | [10]; at 3.7 µM -3% | [10]; [17] -18% | [10]; at 11.0 µM -3% | [10]; at 33.0 µM -5% | [10]; [18] 11% | [10]; at 50.0 µM -8.3% | [10]; at 100.0 µM 22% | [11]; at 1.2 µM -1% | [11]; at 3.7 µM 1% | [11]; [17] -8% | [11]; at 11.0 µM -2% | [11]; at 33.0 µM 5% | [11]; [18] 46% | [11]; at 50.0 µM 38% | [11]; at 100.0 µM 22% | [12]; at 1.2 µM -3% | [12]; at 3.7 µM -4% | [12]; at 11.0 µM -2% | [12]; at 33.0 µM 2% | [12]; at 100.0 µM 13% | [13]; [17] -11% | [13]; [18] 68% | [13]; at 50.0 µM 42% | [14]; at 1.2 µM -4% | [14]; at 3.7 µM -4% | [14]; at 11.0 µM -8% | [14]; at 33.0 µM -10% | [14]; at 100.0 µM 3% | [15]; [17] -13% | [15]; [18] 19% | [15]; at 50.0 µM 18.1% | [16]; at 1.2 µM 0% | [16]; at 3.7 µM 0% | [16]; [17] -6% | [16]; at 11.0 µM -1% | [16]; at 33.0 µM 1% | [16]; [18] 18% | [16]; at 50.0 µM 63% | [16]; at 100.0 µM 17% | [1]; at 1.2 µM -2% | [1]; at 3.7 µM -3% | [1]; at 11.0 µM -5% | [1]; at 33.0 µM -4% | [1]; at 100.0 µM 16% | [2]; at 1.2 µM -2% | [2]; at 3.7 µM -2% | [2]; at 11.0 µM -7% | [2]; at 33.0 µM 1% | [2]; at 100.0 µM 19% | [3]; at 1.2 µM -1% | [3]; at 3.7 µM -1% | [3]; at 11.0 µM 1% | [3]; at 33.0 µM 5% | [3]; at 100.0 µM 30% | [4]; [17] -3% | [5]; at 1.2 µM -1% | [5]; at 3.7 µM 5% | [5]; at 11.0 µM 8% | [5]; at 33.0 µM 14% | [5]; at 100.0 µM 32%

Cc1cc2nc3ccccc3n2c2ccccc12
inactive: [6]; at 1.2 µM -33% | [6]; at 3.7 µM -33% | [6]; at 11.0 µM -56% | [6]; at 33.0 µM -11% | [6]; at 100.0 µM 41% | [7]; at 1.2 µM -53% | [7]; at 3.7 µM -48% | [7]; at 11.0 µM -39% | [7]; at 33.0 µM -31% | [7]; at 100.0 µM -8% | [8]; at 1.2 µM -49% | [8]; at 3.7 µM -24% | [8]; at 11.0 µM -21% | [8]; at 33.0 µM 28% | [8]; at 100.0 µM 63% | [9]; at 1.2 µM -25% | [9]; at 3.7 µM 4% | [9]; at 11.0 µM 6% | [9]; at 33.0 µM 37% | [9]; at 100.0 µM 61% | [10]; at 1.2 µM 2% | [10]; at 3.7 µM -7% | [10]; [17] 0% | [10]; at 11.0 µM 5% | [10]; at 33.0 µM 64% | [10]; at 50.0 µM 41% | [11]; at 1.2 µM -45% | [11]; at 3.7 µM -45% | [11]; [17] -11% | [11]; at 11.0 µM -41% | [11]; at 33.0 µM -30% | [11]; [18] 39% | [11]; at 50.0 µM 56.1% | [11]; at 100.0 µM 8% | [12]; at 1.2 µM -21% | [12]; at 3.7 µM -37% | [12]; at 11.0 µM -36% | [12]; at 33.0 µM -23% | [12]; at 100.0 µM 35% | [13]; [17] -10% | [13]; [18] 29% | [13]; at 50.0 µM 66.7% | [14]; at 1.2 µM -32% | [14]; at 3.7 µM -24% | [14]; at 11.0 µM -30% | [14]; at 33.0 µM -7% | [14]; at 100.0 µM 37% | [15]; [17] 2% | [15]; [18] 60% | [15]; at 50.0 µM 52.6% | [16]; at 1.2 µM -15% | [16]; at 3.7 µM -7% | [16]; [17] 5% | [16]; at 11.0 µM -6% | [16]; at 33.0 µM 5% | [16]; [18] 50% | [16]; at 50.0 µM 69% | [16]; at 100.0 µM 44% | [1]; at 1.2 µM -57% | [1]; at 3.7 µM -45% | [1]; at 11.0 µM -51% | [1]; at 33.0 µM -23% | [1]; at 100.0 µM 45% | [2]; at 1.2 µM -33% | [2]; at 3.7 µM -27% | [2]; at 11.0 µM -7% | [2]; at 33.0 µM 53% | [3]; at 1.2 µM -43% | [3]; at 3.7 µM -35% | [3]; at 11.0 µM -40% | [3]; at 33.0 µM -29% | [3]; at 100.0 µM -13% | [4]; [17] 6% | [4]; at 50.0 µM 65.9% | [5]; at 1.2 µM -24% | [5]; at 3.7 µM -23% | [5]; at 11.0 µM -10% | [5]; at 33.0 µM -8% | [5]; at 100.0 µM 29%
active: [10]; [18] 86% | [10]; at 100.0 µM 91% | [2]; at 100.0 µM 80% | [4]; [18] 78%
